High-throughput results from PubChem BioAssay.
Shiga toxin inh: A qHTS for Small Molecule Inhibitors of Shiga Toxin. inhibition, % at 38.7 µM. Vero cells, Shiga toxin protein synthesis inhibition reporter. AID 2315, 2010. hit rate 9.2% among 290,000; in the data active = inhibition mostly above about 28%, no sharp cut-off; inactive = mostly below about 43%; note: 0% is about no effect
LmPK inhibitor: qHTS Assay for Inhibitors of Leishmania Mexicana Pyruvate Kinase (LmPK); purified LmPK, Kinase-Glo ATP luminescence, 1 h; hit rate 0.37% among 290,000; Potency, µM (doses to about 57.5 µM), for inactives: top-dose activity change, negative = inhibition, most hits filed as inhibitors; Q27686; note: potency is the fitted concentration of half-maximal effect; % is set by controls: 0 for no effect and ±100 for the full control effect
Target sequence (Q27686 whole entry, looked up): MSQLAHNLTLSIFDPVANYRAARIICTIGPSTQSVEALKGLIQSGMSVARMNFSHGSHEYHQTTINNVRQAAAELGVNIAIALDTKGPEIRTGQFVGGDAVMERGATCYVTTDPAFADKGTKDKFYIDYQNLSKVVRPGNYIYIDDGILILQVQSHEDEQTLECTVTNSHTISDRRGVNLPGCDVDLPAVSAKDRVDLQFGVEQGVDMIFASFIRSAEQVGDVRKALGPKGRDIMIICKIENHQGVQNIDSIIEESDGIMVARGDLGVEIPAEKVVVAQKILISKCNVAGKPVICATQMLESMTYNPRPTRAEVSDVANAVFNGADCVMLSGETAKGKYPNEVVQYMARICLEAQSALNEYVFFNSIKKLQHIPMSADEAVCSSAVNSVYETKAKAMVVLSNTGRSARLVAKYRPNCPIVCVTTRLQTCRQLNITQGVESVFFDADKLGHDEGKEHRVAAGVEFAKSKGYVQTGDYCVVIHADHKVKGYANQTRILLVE
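0.1 nM LmPK, 0.5 mM PEP, 0.1 mM ADP; 50 mM imidazole pH 7.2, 7 mM MgCl2, 50 mM KCl; 1 h RT. Kinase-Glo luminescence readout, normalized to no-enzyme (full inhibition) and uninhibited wells.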
TbPYK inhibitor: qHTS of Trypanosoma Brucei Inhibitors. pyruvate kinase (Trypanosoma brucei), Q57TT1. hit rate 0.12% among 410,000. TbPYK enzyme, Kinase-Glo Plus ATP luminescence, 45 min. Potency, µM (doses to about 76.8 µM), inactives show at the highest dose activity, negative = inhibition, hits mostly inhibitors. AID 624173, 2012; note: potency is the fitted concentration of half-maximal effect; % is set by controls: 0 for no effect and ±100 for the full control effect; nearly all actives have a fitted effect of over 50% in size
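T. brucei PYK with substrate was exposed to pin-transferred compounds across a concentration series, then started with 130 uM ADP (final). After 45 min at room temperature, Kinase-Glo Plus luminescence was read, normalized and curve-fitted.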
FBPA Giardia inh: qHTS Assay for Inhibitors of Fructose-1,6-bisphosphate Aldolase from Giardia Lamblia; purified Giardia FBPA; AID 2451, 2010; A8B2U2; hit rate 0.71% among 290,000; Potency, µM (highest dose often 59.6 µM), without a hit: at the highest dose activity, negative = inhibition, usual class: inhibitors; note: potency is the fitted concentration of half-maximal effect; % is set by controls: 0 for no effect and ±100 for the full control effect; nearly all actives have a fitted effect of over 55% in size
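40 nM FBPA preincubated 10 min at RT with compound (up to 57.5 uM final), then substrate plus GAPDH/TPI/NAD/arsenate coupling and diaphorase/resazurin added. Fluorescence read after 20 min at RT, 525/598 nm.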
RE007 growth inh: qHTS Assay for Inhibitors of the HIV-1 protein Vpr; S. pombe RE007 Vpr strain, BacTiter-Glo ATP luminescence, 24 h; hit rate 0.21% among 360,000; AID 651644, 2012; Potency, µM (doses to about 92.2 µM), for the others: at the highest dose activity change, negative = less growth, actives largely listed as inhibitors; active = well fitted falling curve with a large enough effect; inconclusive = small, poorly fitted or top-dose-only effect; inactive = no such curve, though single readings can be large or run the other way; note: potency is the fitted concentration of half-maximal effect; % is set by controls: 0 for no effect and ±100 for the full control effect; nearly all actives have a fitted effect of over 50% in size
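Fission yeast RE007 carrying one integrated HIV-1 vpr copy, seeded at OD 0.01 in PMG+AL medium with 23 nL pinned compound. Grown 24 h at 30 degrees; viability read by BacTiter-Glo luminescence after 5 min.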
Cycloheximide cs: Cycloheximide Counterscreen for Small Molecule Inhibitors of Shiga Toxin. cell reporter, cycloheximide protein synthesis inhibition counterscreen. max response, %. AID 2314, 2010. hit rate 12% among 300,000; in the data active = max response mostly above about 13%, no sharp cut-off; inactive = mostly below about 14%; note: read at 38.3 µM for the half of the compounds with a filed dose; 0% is about no effect
* marks the source's active call; other numbers are inactive results; ? = inconclusive; · = not tested or not shown; + = active, no number; [ ] = dose if it differs, or a comment. Shown is part of a subset that was picked to be rich in hits. Unless noted, calls come from the whole dose curve; as a rule, active = well fitted curve in the direction sought with a large enough effect; inconclusive = small, poorly fitted or top-dose-only effect, or another doubt; inactive = no such curve, though single readings can be large; an effect the other way counts as inactive or inconclusive.

SMILES	Shiga toxin inh	LmPK inhibitor	TbPYK inhibitor	FBPA Giardia inh	RE007 growth inh	Cycloheximide cs
CC1(C)CC(=O)C/C(=N/Nc2nc3ccccc3s2)C1	43.4*	-0.2%	-10.9%	-4.5%	-0.2%	40.1*
CC1CCC2(CC1)NC(=O)N(CC(=O)N1CCN(C(=O)c3ccco3)CC1)C2=O (centres undefined)	·	·	1.2%	·	-8.8%	·
N#Cc1ccc(CS(=O)(=O)c2nnnn2-c2ccccc2)cc1	·	·	·	0.1%	·	·
CCc1ccc(-c2ccc(C(=O)O)cc2)nc1	37.3	?	?	17.3%	-0.5%	37.9*
CCN1CCOC(=O)C1CC(=O)Nc1cc(Cl)ccc1OC (centres undefined)	·	·	-7.5%	·	·	·
O=C(CCSc1ccc(Cl)cc1)N1CCN(c2ccc(O)cc2)CC1	58.9*	-2.7%	?	-6.6%	19.4%	27.3*
CCN(CC)c1ccc(CNCCc2ccccc2F)cc1	-17.8	3.0%	-4.2%	-8.5%	13.4%	-2.8
CCOc1ccc(/C=N/NC(=O)c2nnn(-c3nonc3N)c2CN(C)C2CCCCC2)cc1	-1.5	9.4%	-7.6%	6.4%	2.2%	-3.3
CCOC(=O)c1sc(NC(=O)c2ccc(S(=O)(=O)N(C)C)cc2)nc1C	26.9	4.4%	2.8%	-3.7%	-8.4%	-3.2
COc1ccc(NC(=O)CN2C(=O)C(c3ccc(C)cc3)=NC23CCCCCC3)cc1Cl	·	·	2.6%	·	·	·
Cc1nc(-c2noc(-c3ccccc3Cl)n2)c(C(F)(F)F)o1	46.7*	-19.9%	-0.7%	3.6%	-8.9%	60.6*
S=C(NCc1cccs1)Nc1cccc(Cl)c1Cl	45.4*	4.4%	-1.5%	-6.0%	19.9%	29.5*
COc1ccc(O)c(CN2CCC(n3nccc3NC(=O)C3CCCC3)CC2)c1	-22.2	-11.9%	-1.4%	·	-11.3%	0.5
O=C(Nc1ccccc1F)c1cc2nc(C(F)F)cc(C(F)F)n2n1	51.7*	-2.2%	1.4%	-1.9%	21.6%	22.5*
CCOCN(C(=O)Cn1cnc2cc(C)c(C)cc21)c1c(C)cccc1CC	·	·	-3.2%	·	·	·
CCC(=O)c1ccc(SC(=O)N(C)C)cc1O	26.9	0.5%	-1.8%	-0.8%	9.2%	14.8*
COc1ccc(NC(=O)Nc2cccc(C)n2)cc1	117.2*	-1.8%	10.6%	-4.2%	-8.0%	48.9*
COc1ccc(NC(=O)CC2CCCCC2)cc1OC	35.6	-0.9%	-3.0%	-13.5%	-7.2%	26.8*
N#Cc1c(C(F)(F)F)cc(-c2cccs2)nc1SCC(=O)Nc1ccccc1F	·	·	-9.7%	·	·	·
COc1ccc(-n2nc(N)c3c(=O)oc(N(C)C)nc32)cc1	-18.9	-7.4%	2.2%	0.5%	-8.9%	-2.9
Cc1cccc(Nc2nnc(SCC(=O)NC(=O)Nc3ccc4c(c3)OCCO4)s2)c1	-8.7	0.4%	-5.8%	5.9%	8.1%	10.5
Cc1c(OC(=O)N(C)C)ccc2c1O/C(=C\c1ccco1)C2=O	90.8*	1.9%	-18.9%	7.2%	6.2%	47.4*
CCC(C)NC(=O)Cc1c(C)c2cc3c(cc2oc1=O)OC(C)(C)CC3 (centres undefined)	62.6*	-1.5%	-2.8%	2.0%	-2.0%	39.6*
O=C(/C=C\c1ccccc1OC(=O)c1ccccc1F)c1cc2ccccc2o1	62.9	1.5%	0.4%	-2.7%	-10.8%	43.8*
CC(=O)NC(CC(C)C)C(=O)NC(Cc1ccccc1)C(=O)CCl (centres undefined)	·	·	6.9%	·	-5.6%	·
SMILES	Shiga toxin inh	LmPK inhibitor	TbPYK inhibitor	FBPA Giardia inh	RE007 growth inh	Cycloheximide cs
O=C(Cc1ccc(NC(=O)C2CCN(C(=O)c3ccccc3)CC2)cc1)Nc1ccc(C(=O)N2CCOCC2)cc1	·	·	3.3%	·	-1.2%	·
CC(=O)COc1ccc2c(c1C)O/C(=C\c1ccco1)C2=O	127.3*	6.0%	3.5%	-1.1%	?	82.4*
CC(C)(CO)NC(=O)c1ccc2c(c1)C(=O)c1ccccc1-2	86.1*	1.0%	6.2%	0.3%	10.7%	51.2*
O=C(Nc1ccccn1)c1ccc2ccccc2n1	80.7*	?	-14.3%	0.7%[12.9 µM]	-29.1%	66.4*
S=c1[nH]c(-c2ccccc2)cn1/N=C/c1cccnc1	-6.4	3.55µM*	?	-10.6%	19.7%	7.8
c1cncc(-c2nc(NCC3CCCO3)c3ccccc3n2)c1 (centres undefined)	-16.9	-3.3%	0.8%	14.3%	-8.8%	-4.7
COc1ccc(C(C#N)=C2C=CC(=NO)C=C2)cc1	-3.5	-4.2%	-15.1%	-0.2%	?	17.5*
COc1ccc(C(=O)Nc2sc(C)c(-c3ccccc3)c2C#N)cc1OC	24.3	0.7%	-9.0%	-25.9%	-5.7%	9.6
[NH-]CCC([O-])=NC(Cc1cnc[nH]1)C(=O)[O-].[Zn+2] (centres undefined)	·	·	2.2%	·	·	·
Cc1csc(N2CCc3ccccc32)n1	27.1	-1.9%	-1.5%	3.6%	1.4%	22.9*
O=C(O)c1cccc(N2C(=O)CSC2=S)c1	37.1	0.7%	0.8%	-12.6%	19.9%	18.5*
Cc1ccc(-n2nnc3c(sc4nc(C)c(C)cc43)c2=O)cc1Cl	·	·	-7.0%	·	·	·
COc1ccc(Br)cc1CNC(=O)CSc1cc(=O)n(C)c2ccccc12	·	·	-3.9%	·	·	·
Oc1ccc(Cl)cc1N=Cc1sc2ccccc2c1Cl	60.5*	3.0%	-6.6%	-21.2%	-26.1%	41.4*
Cc1cc(C)c(NC(=O)c2sc3nc(C)cc(C)c3c2N)c(C)c1	·	·	-15.8%	·	·	·
O=C(NCc1ccco1)c1ccc2c(c1)C(=O)c1ccccc1-2	66.9*	-2.7%	-6.5%	-5.6%	-17.1%	19.3*
COc1cc(NC(=O)c2cccs2)c(C(=O)OCC(=O)c2cc(C)n(-c3ccc(F)cc3)c2C)cc1OC	98.0*	0.9%	-0.3%	5.6%	-4.4%	123.1*
CC(=O)c1cccc(NC(=O)N2CCC(CN3CCCCC3)CC2)c1	·	·	-6.5%	·	·	·
N/C(=N\OC(=O)C(c1ccccc1)c1ccccc1)c1cccnc1	-6.2	-0.4%	-16.8%	-2.0%	15.7%	22.3
Cc1cccc(C(=O)NCc2ccco2)c1	·	5.6%	-4.2%	9.2%	10.1%	10.2
O=C(CSc1ncccn1)NCc1ccccc1Cl	68.1*	-6.1%	-1.4%	-2.7%	4.0%	49.5*
